Source: PubChem (Center for Chemical Genomics, University of Michigan)
Many of the other results were omitted from the sample, so hits are more common in it than they were.
Dicer inh: human Dicer pre-microRNA cleavage inhibition; cat-ELCCA pre-miR-21 Dicer processing, chemiluminescence; stronger effect = higher value; z-score at 25 µM; 6% of 47,000 active; AID 1347074; in the data active = z-score above about 3, passing the limit was not always enough;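 also: higher signal means more uncleaved substrate so more Dicer inhibition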
Target sequence (Q9UPY3 whole entry, looked up): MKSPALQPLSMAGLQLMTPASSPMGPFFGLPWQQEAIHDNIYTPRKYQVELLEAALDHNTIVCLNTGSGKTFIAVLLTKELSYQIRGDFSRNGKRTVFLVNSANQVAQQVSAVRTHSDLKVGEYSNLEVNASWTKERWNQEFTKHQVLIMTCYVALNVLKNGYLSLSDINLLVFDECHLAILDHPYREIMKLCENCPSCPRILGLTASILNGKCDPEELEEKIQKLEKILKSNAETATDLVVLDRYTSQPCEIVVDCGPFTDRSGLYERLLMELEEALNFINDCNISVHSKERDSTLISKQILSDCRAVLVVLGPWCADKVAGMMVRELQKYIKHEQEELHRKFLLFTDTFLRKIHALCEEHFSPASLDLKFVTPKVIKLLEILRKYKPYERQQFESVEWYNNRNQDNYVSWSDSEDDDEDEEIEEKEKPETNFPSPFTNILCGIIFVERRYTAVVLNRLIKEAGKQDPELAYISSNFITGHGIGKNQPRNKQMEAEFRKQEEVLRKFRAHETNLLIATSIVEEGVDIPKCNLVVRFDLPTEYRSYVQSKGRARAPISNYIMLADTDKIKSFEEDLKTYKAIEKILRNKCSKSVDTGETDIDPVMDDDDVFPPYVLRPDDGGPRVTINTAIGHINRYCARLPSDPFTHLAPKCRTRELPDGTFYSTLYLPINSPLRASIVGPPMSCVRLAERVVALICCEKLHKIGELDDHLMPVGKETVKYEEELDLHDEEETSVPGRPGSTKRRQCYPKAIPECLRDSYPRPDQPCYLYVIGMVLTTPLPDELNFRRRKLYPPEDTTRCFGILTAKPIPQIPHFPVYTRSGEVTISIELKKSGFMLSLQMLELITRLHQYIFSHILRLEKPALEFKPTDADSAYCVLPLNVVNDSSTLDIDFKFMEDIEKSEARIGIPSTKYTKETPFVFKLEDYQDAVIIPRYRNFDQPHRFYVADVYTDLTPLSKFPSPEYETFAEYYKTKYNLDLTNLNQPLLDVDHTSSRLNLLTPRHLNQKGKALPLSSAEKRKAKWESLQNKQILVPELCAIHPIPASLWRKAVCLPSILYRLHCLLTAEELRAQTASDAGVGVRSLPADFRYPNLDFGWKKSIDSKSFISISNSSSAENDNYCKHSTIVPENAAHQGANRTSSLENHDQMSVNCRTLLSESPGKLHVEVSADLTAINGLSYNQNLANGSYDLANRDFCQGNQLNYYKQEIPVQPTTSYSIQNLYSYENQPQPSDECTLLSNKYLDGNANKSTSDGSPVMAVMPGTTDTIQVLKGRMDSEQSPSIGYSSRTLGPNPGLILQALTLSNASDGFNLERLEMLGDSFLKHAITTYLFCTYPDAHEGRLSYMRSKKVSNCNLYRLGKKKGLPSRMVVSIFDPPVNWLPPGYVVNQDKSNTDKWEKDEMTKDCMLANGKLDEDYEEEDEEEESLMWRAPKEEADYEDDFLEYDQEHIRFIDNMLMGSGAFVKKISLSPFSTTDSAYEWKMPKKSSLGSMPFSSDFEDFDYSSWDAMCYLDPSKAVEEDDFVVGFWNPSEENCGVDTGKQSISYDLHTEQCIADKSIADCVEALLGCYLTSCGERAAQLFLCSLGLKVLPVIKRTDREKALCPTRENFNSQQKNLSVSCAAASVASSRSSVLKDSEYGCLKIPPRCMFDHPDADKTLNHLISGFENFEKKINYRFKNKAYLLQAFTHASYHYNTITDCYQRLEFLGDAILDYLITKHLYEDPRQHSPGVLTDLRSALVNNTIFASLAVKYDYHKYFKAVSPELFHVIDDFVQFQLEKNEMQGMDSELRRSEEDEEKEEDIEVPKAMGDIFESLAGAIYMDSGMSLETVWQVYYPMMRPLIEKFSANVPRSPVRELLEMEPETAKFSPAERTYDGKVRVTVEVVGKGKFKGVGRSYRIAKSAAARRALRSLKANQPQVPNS
Of the large screens only hits and unclear results are named; the others gave an inactive call.

CCn1c2ccccc2c2cc(CN3CCN(S(=O)(=O)c4ccccc4)CC3)ccc21	none
O=c1[nH]nc(-c2cc(Cl)cc(Cl)c2)c2ccccc12	none
NS(=O)(=O)c1ccc(-c2cc(C(F)(F)F)ccn2)s1	none
C=CCn1c(SCC(=O)c2c(C)[nH]c3ccccc23)nnc1-c1cccnc1	none
O=C(Nc1ccccc1)OCCOc1cc(C(F)(F)F)ccn1	none
CN(C)c1cc(-c2cccs2)oc(=O)c1Cl	none
O=C1OC2(O)C3C4C=CC(C4)C3C(=O)N2c2ccccc21 (centres undefined)	Dicer inh 4.9
COC(=O)C1=C(C)NC2=C(C(=O)CC(c3ccc(OC)c(OC)c3)C2)C1c1ccc(F)cc1 (centres undefined)	Dicer inh 4.5
Cc1ccccc1NC(=O)/C=C/C(=O)O	none
CN(C)c1ccc(C(O)C(=O)c2cccs2)cc1 (centres undefined)	none
CC(C)(C)S(=O)(=O)/C(C#N)=C/c1ccc(F)c(Cl)c1	none
CCOc1ccc(/C=N/NC(=S)NCCCOC)cc1	none
COc1ccc(-c2cc(C(F)(F)F)n3nc(N)nc3n2)cc1	none
CCCc1cc(=O)[nH]c(/N=C(\N)Nc2ccc(F)cc2F)n1	none
Cc1[nH]c2[nH]n(-c3ccccc3)c(=O)c2c(=O)c1Cc1ccc(C(C)C)cc1	none
CCOC(=O)c1ncoc1-c1ccc(C(F)(F)F)cc1	none
CC(C)(CO)NC(=S)Nc1ccc(F)cc1	none
COc1ccc(C2Oc3ccccc3C3CC(c4cccnc4)=NN32)cc1 (centres undefined)	none
COC(=O)c1cc2nc(-c3cccs3)cc(C(F)(F)F)n2n1	none
CSc1nnc2c(n1)OC(c1ccc(C)cc1)Nc1ccccc1-2 (centres undefined)	none
CN(C)/C=C(\Sc1ccc(Cl)cc1)C(=O)c1ccc(Cl)cc1	none
Cc1c(Br)sc2ccc(Cl)cc12	none
N#Cc1c(-c2ccccc2)cc(SCc2ccc(Cl)cc2)n2c1nc1ccccc12	none
Clc1ccc2nc(-c3ccc(Cl)c(Cl)c3)cnc2c1	none
CC(C)Cn1c(NC2CCCCC2)nc2c1c(=O)[nH]c(=O)n2C	none
CCCN1C(=O)C(O)(CC(=O)c2ccc(C)s2)c2cc(Br)ccc21 (centres undefined)	none
O=C(Nc1ccc(Br)cc1)c1cnn2c1NC(c1cccs1)CC2C(F)(F)F (centres undefined)	Dicer inh 3.21
CCN(CC)c1ccc(Nc2nc(-c3ccccn3)cs2)cc1	none
Cc1cc(C)c(S(=O)(=O)Nc2ccc(O)c(Sc3ncn[nH]3)c2)cc1C	Dicer inh 7.3
O=C(Oc1cc(S(=O)(=O)c2ccc(Cl)cc2)ccc1[N+](=O)[O-])c1cc2ccccc2s1	none
OCC(CO)(CO)NC(=S)Nc1ccc(F)c(Cl)c1	none
CCOC(=O)NC(=S)Nc1ccc(F)cc1	Dicer inh 6.7
CC(C)(C)c1ccccc1NC(=O)Nc1nc(-c2ccc(F)c(F)c2)cs1	Dicer inh 3.69
Cc1cccc(C(=O)Oc2c(Br)cc(C(F)(F)F)cc2[N+](=O)[O-])c1	none
CNC[C@H](O)c1cccc(O)c1	none
CCCCCOC(=O)C1=C(C)NC2=C(C(=O)CC(C)(C)C2)C1c1ccc(OCC)c(OC)c1 (centres undefined)	none
c1ccc2c(Sc3ncnc4sccc34)cccc2c1	none
O=C(CC1(O)C(=O)Nc2ccc(Cl)cc21)c1cccc2ccccc12 (centres undefined)	none
O=S1(=O)C=Cc2ccc(NC(=S)Nc3ccccc3C(F)(F)F)cc21	none
CC1=C(C(=O)OCCOC(C)C)C(c2cccc(Cl)c2)C2=C(CC(c3cccs3)CC2=O)N1 (centres undefined)	none
Cc1cc(C)nc(SCC(=O)Nc2ncc3c(n2)CCCC3=O)n1	none
Cc1ccc2nc(-c3cccc4ccccc34)[nH]c2c1	none
CCOc1cccc(C2c3c(oc4ccccc4c3=O)C(=O)N2c2nncs2)c1 (centres undefined)	none
Nc1ccc(Cl)c(-c2nc3ccccc3[nH]2)c1	none
CSc1s[s+]c(SC)c1-c1ccccc1	none
Cc1ccc(S(=O)(=O)N2C=Cc3ccccc3C2C#N)cc1 (centres undefined)	none
NNC(=S)Nc1cccc(Cl)c1Cl	Dicer inh 4.28
CSCC[C@H](NC(=O)OC(C)(C)C)C(=O)OCc1ccc(CC(=O)O)cc1	Dicer inh 3
C[C@H]1c2cccc(O)c2C(O)=C2C(=O)[C@]3(O)C(O)=C(C(N)=O)C(=O)[C@@H](N(C)C)[C@@H]3[C@@H](O)[C@@H]21	none
COc1ccc(N2C(=O)C3CC=CC(C)C3C2=O)cc1 (centres undefined)	Dicer inh 5.5
CCCN1C(=O)C(O)(CC(=O)c2ccc3c(c2)OCO3)c2ccccc21 (centres undefined)	none
Cc1cc(C)c2c(c1)-c1cc(C)nn1C(c1ccc(O)c(O)c1)N2 (centres undefined)	Dicer inh 8.6
CCCCCCCSc1nnc2[nH]c(=O)cc(N)n12	none
O=C(c1cnc2cc(-c3ccc(Cl)cc3)nn2c1)c1ccccc1O	none
CCN(CCC#N)c1ccc(N=Nc2c(O)ccc3ccccc23)cc1	Dicer inh 6.1
CCOC(=O)NC(=O)/C(C#N)=N/Nc1ccccc1	none
Cc1ccc(C2=NN3C(C2)c2ccccc2OC3c2ccncc2)cc1 (centres undefined)	Dicer inh 6.9
CCOC(=O)c1ccc(Oc2sccc2[N+](=O)[O-])cc1	Dicer inh 3.4
Cc1ccc2ccc(C(Nc3ccccn3)c3ccccc3F)c(O)c2n1 (centres undefined)	none
CCOC(=O)N1c2ccccc2Sc2ccccc21	none
CS/C(N)=N/N=C/c1ccc(Cl)cc1	none
CCC(C)NC(=O)c1c(OC)ccc([N+](=O)[O-])c1OC (centres undefined)	none
S=c1[nH]c(=S)c2c3c(sc2[nH]1)CN(Cc1ccccc1)CC3	none
Cc1ccc2c(c1)NC(c1ccccc1)C1=C(CC(C)(C)CC1=O)N2 (centres undefined)	none
CN(C)c1ccc(NC(=O)c2cc3sc4ccccc4c3s2)cc1	Dicer inh 6.5
C=CCNC(=O)c1cnn2c(C(F)F)cc(-c3ccccc3)nc12	none
C=CCOc1ccc2c(=O)c(Oc3ccccc3Cl)coc2c1	none
N#Cc1c2n(c3c(=O)n(CC(=O)c4ccc(Cl)cc4)cnc13)CCCCC2	none
Cc1cc(C)cc(NC(=O)/C=C/C(=O)O)c1	Dicer inh 7.1
N#CCCCSc1ncccc1C(=O)O	none
Cc1[nH]n(-c2nc3ccccc3[nH]2)c(=O)c1C1OC(=O)c2ccccc21 (centres undefined)	Dicer inh 3.8
O=C(C1=C(O)C(=O)N(CCN2CCOCC2)C1c1ccncc1)c1cccs1 (centres undefined)	none
O=S(=O)(Nc1cccc2ccccc12)c1cccs1	none
COc1ccc(Br)c(C(=O)/C(C#N)=N/O)c1	none
O=C(CC1(O)C(=O)Nc2ccc(Cl)cc21)c1ccc(Cl)cc1 (centres undefined)	none
CC1(C)CC(=O)c2cnn(-c3nc4ccccc4[nH]3)c2C1	none
COCCCNC(=S)NNS(=O)(=O)c1ccc(C)cc1	none
N#Cc1c(=O)c2ccccc2n2ccccc12	none
COc1cc(C2Oc3c(OC)cccc3C3CC(c4ccccc4O)=NN32)ccc1O (centres undefined)	none
CC(C)C(=O)N(c1ccc2oc(=O)sc2c1)S(=O)(=O)c1ccc(F)cc1	none
NC(N)=Nc1nc(-c2ccc([N+](=O)[O-])cc2)cs1	none
